Compound activity from PubChem BioAssay.
The list is not random: actives were taken first. Their share in the collection is about 21%.
NS1 function inh: influenza NS1 inhibition | Potency, µM (doses to about 46.1 µM), for inactives: at the highest dose activity, positive = more growth | AID 2326 | actives 0.4% (n = 270,000); also: potency is read from the fitted curve at half-maximal effect; actives are rising curves; nearly all actives have a fitted effect of over 50% in size
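S. cerevisiae expressing influenza A NS1, grown in glucose, washed, then diluted 1:100 into pH 6.0 -URA galactose medium with 23 nl compound. Growth recovery read as OD600; NS1-free strain serves as control.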
Cycloheximide cs: affects cycloheximide protein synthesis inhibition readout, counter-screen; cell reporter, cycloheximide protein synthesis inhibition counterscreen; max response, %; actives 12% (n = 300,000); in the data active = max response mostly above about 13%, no sharp cut-off; inactive = mostly below about 14%; also: read at 38.3 µM for the half of the compounds with a filed dose; 0% is about no effect
Pf growth 96h: P. falciparum growth inhibition at 96 hour, primary screen for plastid delayed-death inhibitors; P. falciparum luciferase reporter growth, 96 h; actives 6.9% (n = 320,000); Potency, µM (doses to about 28.7 µM), inactives show at the highest dose activity change, negative = inhibition, actives largely listed as inhibitors; active = well fitted inhibition curve with a large enough effect; inconclusive = small, poorly fitted or top-dose-only effect, or another doubt; inactive = no such curve, though single readings can be large or run the other way; also: potency is read from the fitted curve at half-maximal effect; % is scaled to controls: 0 for no effect and ±100 for the full control effect
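Delayed-death screen, second-generation endpoint: infected erythrocytes, 2% hematocrit, 0.05% parasitemia final; 96 hours at 37 C, 5% CO2; luciferase detection reagent; luminescence decrease equals reduced growth.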
Shiga toxin inh: Shiga toxin inhibition; Vero cells, Shiga toxin protein synthesis inhibition reporter; inhibition, % at 38.7 µM; actives 9.2% (n = 290,000); in the data active = inhibition mostly above about 28%, no sharp cut-off; inactive = mostly below about 43%; also: 0% is about no effect
SARS PLP yeast: inhibitors of SARS-CoV papain-like protease in yeast; S. cerevisiae expressing SARS-CoV PLpro, growth rescue; Potency, µM (series often up to 32.9 µM), for inactives: top-dose activity, positive = growth rescue, most hits filed as activators; actives 0.19% (n = 330,000); also: potency is read from the fitted curve at half-maximal effect; 0% is about no effect; nearly all actives have a fitted effect of over 55% in size
Pf growth 48h: inhibits P. falciparum growth in the first generation, 48 h. actives 5.9% (n = 310,000). Potency, µM (titrated, usually from 28.7 µM), for inactives: at the top dose activity change, negative = inhibition, actives largely listed as inhibitors. P. falciparum luciferase growth in erythrocytes, 48 h; active = well fitted inhibition curve with a large enough effect; inconclusive = small, poorly fitted or top-dose-only effect, or another doubt; inactive = no such curve, though single readings can be large or run the other way; also: potency is read from the fitted curve at half-maximal effect; % is scaled to controls: 0 for no effect and ±100 for the full control effect
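Erythrocytes infected with P. falciparum carrying an integrated firefly luciferase reporter (2% hematocrit, 0.1% parasitemia final) were exposed to compounds in RPMI 1640 with 0.5% Albumax at 37 C, 5% CO2. Growth inhibition was scored as reduced luminescence.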
An asterisk follows results filed as active; ? = inconclusive; . = not tested or not shown. Unless noted, calls follow the shape of the full dose curve.

SMILES	NS1 function inh	Cycloheximide cs	Pf growth 96h	Shiga toxin inh	SARS PLP yeast	Pf growth 48h
C=C1CC[C@@]2(O)[C@H]3Cc4ccc(O)c5c4[C@@]2(CCN3CC2CC2)[C@H]1O5	1%	-3	0%	-9	0%	-6%
CCOC(=O)Cc1csc(NC(=O)/C=C\c2ccccc2Cl)n1	1%	23*	24%	53*	-1%	31%
CC(=O)NC(Cc1cccc(C)c1)C(=O)NC1CCN(C(=O)c2ccc([N+](=O)[O-])cc2)CC1 (stereo not given)	9%	-2	?	-8	13%	26%
CCN(CC)c1ccc(/C=N/NC(=O)OC)c(O)c1	-62%	55*	-14%	64*	-23%	.
CC(Sc1nnc(-c2cccnc2)n1C)C(=O)N1CCOCC1 (stereo not given)	.	.	10%	.	1%	5%
CCSc1nnc(NC(=O)c2nc3nc(C)cc(C)n3n2)s1	.	6	1%	8	3%	-3%
Cc1ccc(S(=O)(=O)N(C)CC(=O)Oc2ccc(-c3nnco3)cc2)cc1	.	.	19%	.	1%	-6%
COc1ccc(N2CCN(S(=O)(=O)c3c(C(=O)N4CCOCC4)c(C)n(C)c3C)CC2)cc1	6%	4	13%	6	0%	13%
N#Cc1cnc(SCC(=O)NNC(=O)COc2cccc3ccccc23)nc1N	1%	-2	?	-15	16%	-7%
CCOC(=O)c1c(NC(=O)COC(=O)Cc2c[nH]c3ccccc23)sc(C(=O)N(C)C)c1C	.	.	?	.	-10%	?
Cc1ccccc1Nc1nc(N)nc(CSc2nnnn2C)n1	.	48*	229%	118*	-7%	176%
COCCNC(=S)NNC(=O)CSCc1ccc(Cl)cc1Cl	-1%	-3	-11%	43*	-1%	-10%
CCOC(=O)C1=CC[C@@H](c2ccccc2Cl)N(S(=O)(=O)c2ccc(C)cc2)[C@H]1C(=O)OCC	.	.	?	.	-6%	13µM*
CCC(=O)c1ccc(-c2ccccc2)cc1	-4%	29*	80%	34	-4%	60%
c1ccc(Nc2nnc(-c3cccc4ccccc34)o2)cc1	3%	36*	144%	54*	-1%	91%
COC(=O)c1cn(NC(=O)C2COc3ccccc3O2)c(=O)c2ccccc12 (stereo not given)	9%	-5	10%	-4	0%	-3%
Cc1ccccc1C(=O)NC(NC(=O)c1ccccc1C)c1cccc([N+](=O)[O-])c1	-3%	-6	1.7µM*	-11	17%	27%
CCC(C(=O)NCCCN1CCCC1=O)n1c2ccccc2c2nc(=O)cc(C)n21 (stereo not given)	3%	-9	?	-5	-1%	11%
Cn1c(=O)c2c(nc(CN3CCN(c4ccccc4)CC3)n2Cc2ccccc2Cl)n(C)c1=O	?	3	?	15	-13%	6.6µM*
Cc1ccc(C(=O)NC(=S)N(C)C2CCCCC2)cc1Br	10%	12	?	23	-11%	?
COc1ccc(CC(=O)Nc2nnc(C(C)C)s2)cc1	-2%	19*	33%	29	0%	4%
CN(C)CC#CCC(O)(c1ccccc1)c1ccccc1	0%	-2	-26%	-16	1%	-17%
O=C(N/N=C/c1ccccc1O)c1ccc2c(c1)OCO2	-39%	50*	104%	96*	8%	-6%
Cc1cc(C(F)F)n2nc(C(=O)Nc3cccc(C(F)(F)F)c3)nc2n1	0%	-5	?	-8	3%	-27%
Oc1ccc(-c2csc(NCc3ccco3)n2)cc1	4%	44*	.	158*	-13%	56%
C[C@@H](NC(=O)[C@@H]1Cc2ccccc2CN1C(=O)OC(C)(C)C)C(=O)NC1CCCC1	5%	9	6%	13	-13%	?
CC(C)CCN(CCC(C)C)CC(O)Cn1c2ccccc2c(=O)c2ccccc21 (stereo not given)	-7%	-4	?	-12	0%	1.7µM*
COc1ccccc1N1CC(O)=C(c2nc3ccccc3c(=O)[nH]2)C1=N	-6%	16	6%	-3	-2%	9.3µM*
Cc1ccccc1CSc1ccc2nnc(-c3ccccn3)n2n1	.	1	?	19	1%	?
